# Assay results reported in the supplement of paper PMC9433436.
# ± gives the standard deviation of the averaged measurements. Over roughly 4,100 sequences, “relative kcat/Km (krel) vs genomic leader AAAGAU” has its median near 1.7; the highest 2% begin near 6.5. Shown is part of a subset that was picked to be rich in the highest values.
# Target: T1, E. coli RNase P holoenzyme (M1 P RNA + rnpA protein) (UniProt P0A7Y8)
# T1 sequence: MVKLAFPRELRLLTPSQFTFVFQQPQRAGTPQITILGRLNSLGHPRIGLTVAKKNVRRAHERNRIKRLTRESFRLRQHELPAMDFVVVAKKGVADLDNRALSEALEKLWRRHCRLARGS
# Assay: relative kcat/Km (krel) vs genomic leader AAAGAU (relative (reference leader = 1)); higher = faster RNase P cleavage
# Procedure, shortened: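 Under multiple-turnover conditions at 37 °C, a precursor tRNA-Met pool randomized at leader positions −6 to −1 was processed by E. coli RNase P holoenzyme (P RNA plus C5 protein) in 50 mM Tris-HCl pH 8, 100 mM NaCl, 17.5 mM MgCl2. The remaining precursor was gel-purified at ~5–30% conversion, then converted to cDNA libraries and Illumina-sequenced. Relative kcat/Km (krel) came from read ratios by internal competition kinetics, normalised to the genomic leader, with two technical replicates averaged.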
# [1] = fraction of substrate reacted: ~9-10% (9.79% repeat 1, 9.1% repeat 2)
# [2] = fraction of substrate reacted: ~13-16% (15.68% repeat 1, 13.17% repeat 2)
# [3] = fraction of substrate reacted: ~26-29% (28.66% repeat 1, 26.4% repeat 2)
Sequence,relative kcat/Km [1],relative kcat/Km [2],relative kcat/Km [3]
ACCTCC,3.29 ± 2.2,3.3 ± 0.22,4.3 ± 0.6
TTATAG,2.25 ± 1.6,2.63 ± 0.53,4.22 ± 1.9
TCTGTT,1.56 ± 0.75,1.38 ± 1.1,1.89 ± 1.2
CTCCAA,4.23 ± 2.1,4.62 ± 0.048,6.98 ± 2.8
GGCCGA,1.949 ± 0.015,2.42 ± 0.35,3.95 ± 1.3
AGTGAA,2.54 ± 0.25,2.23 ± 0.96,3.35 ± 1.5
ATGTCA,1.69 ± 0.74,1.97 ± 0.16,2.71 ± 1
CACGAC,3.62 ± 0.058,5.56 ± 2.7,7.35 ± 3
AGTAGG,–,–,1.52 ± 0.61
GCCGTA,2.27 ± 0.21,2.93 ± 0.69,3.66 ± 1.4
CTCCGT,–,1.79 ± 1.2,2.01 ± 1.7
CCTCTG,–,–,1.47 ± 0.38
TTCAAC,4.99 ± 1.6,6.12 ± 0.93,8.94 ± 3.2
GGGCAA,–,1 ± 0.65,1.5 ± 0.79
GGTTAT,0.926 ± 0.33,1.69 ± 0.19,2.83 ± 1.2
GACCGA,3.3 ± 0.89,4.27 ± 2.1,6.73 ± 2.8
CACAAT,3.85 ± 1.2,4.61 ± 0.51,6.78 ± 2.9
GACTCA,3.33 ± 1.5,4.56 ± 0.1,5.69 ± 2.1
ATGCTG,–,–,0.658 ± 0.54
ATCACC,3.18 ± 0.62,3.68 ± 1,5.67 ± 2
GTCTAA,4.58 ± 0.43,7.55 ± 1.7,10.1 ± 4.8
GTCCTA,3.11 ± 1.4,3.47 ± 0.34,4.9 ± 1.2

Sequence,relative kcat/Km [1],relative kcat/Km [2],relative kcat/Km [3]
GATCGA,2.37 ± 0.82,2.79 ± 1.2,4.26 ± 1.2
TACTAA,5.23 ± 2.7,6.48 ± 0.54,8.92 ± 3.4
GACAAG,2 ± 1.4,2.152 ± 0.02,4.06 ± 0.99
AATTGA,2.34 ± 0.47,3.16 ± 0.37,4.64 ± 1.2
GGCTTT,2.05 ± 0.44,1.76 ± 0.074,2.15 ± 0.52
ATCAGA,3.76 ± 2,4.59 ± 0.2,7.03 ± 1.9
ATCAGG,0.528 ± 0.016,–,1.41 ± 0.062
TTTTTA,3.12 ± 2.4,2.58 ± 0.21,3.44 ± 0.81
CTAGAT,–,1.15 ± 0.17,1.83 ± 0.17
CCCCAT,1.7 ± 1.5,3.312 ± 0.011,4.95 ± 1.3
TCCAAA,3.88 ± 1.2,5.16 ± 0.76,7.85 ± 2.9
CGTTAT,4.04 ± 1,5.58 ± 1.3,8.08 ± 3.4
TTTCAC,3.76 ± 1.6,4.95 ± 0.89,6.83 ± 2.6
AAATCT,1.86 ± 0.61,2.09 ± 0.095,2.8 ± 0.68
ACTGGC,–,–,1.69 ± 1.6
AGTTTT,2.68 ± 0.23,3.38 ± 0.73,5.01 ± 1.8
TTCTGG,0.949 ± 0.38,0.819 ± 0.094,1.66 ± 0.46
TGCTGA,1.907 ± 0.0028,1.69 ± 0.5,2.71 ± 1
ACGCAT,1.58 ± 0.85,2.23 ± 0.052,3.39 ± 1.3
TTATCT,2.77 ± 0.45,3.58 ± 0.95,5.02 ± 2.2
GCCCGG,0.406 ± 0.099,–,0.437 ± 0.31
TTCGAT,1.69 ± 0.22,2.71 ± 1.2,4.44 ± 2

Sequence,relative kcat/Km [1],relative kcat/Km [2],relative kcat/Km [3]
GACTCG,1.8 ± 1.4,1.87 ± 0.13,3.21 ± 0.58
ATATAG,2.16 ± 1.9,1.77 ± 0.48,3.88 ± 1.4
TGAGAC,2.71 ± 1.3,2.56 ± 0.093,4.48 ± 1.3
ACCCGC,3.03 ± 1.8,3.51 ± 0.3,4.87 ± 1.5
AACGAA,2.84 ± 0.7,3.68 ± 0.69,5.36 ± 1.9
TCCTGT,–,–,2.18 ± 1.6
TTTTAC,3.74 ± 1.1,4.76 ± 1.2,7.2 ± 3.2
CACGCA,2.14 ± 0.48,3.31 ± 1.5,4.91 ± 1.6
TTATAC,4.34 ± 1.3,5.2 ± 0.6,7.47 ± 2.9
CTCGCT,1.9 ± 0.4,2.61 ± 0.72,3.67 ± 0.94
AACCGC,3.24 ± 0.86,3.02 ± 0.23,4.02 ± 0.71
TGTTAC,3.59 ± 1.3,5.21 ± 1.2,8.19 ± 3.8
GTCGAC,3.76 ± 0.29,5.92 ± 1.9,9.01 ± 3.7
ACGTTC,2.18 ± 0.36,2.45 ± 0.76,3.59 ± 1.4
AAAAGC,–,–,0.981 ± 0.48
GGGCTT,–,–,0.481 ± 0.22
CAGGGA,–,0.949 ± 0.58,1.06 ± 1
CACTAG,2.94 ± 2.4,3.2 ± 0.63,5.04 ± 0.72
TTCCAC,5.3 ± 2,6.51 ± 1.3,9.46 ± 4.2
CTCGTA,3.1 ± 0.69,3.21 ± 0.68,4.83 ± 2
TGCGCA,2 ± 0.91,1.69 ± 0.53,2.46 ± 0.77
CTCGGA,–,–,0.671 ± 0.41
